The list is not random: actives were taken first. Their share in the collection is about 6%.
Tau ThT inhib – blocks human tau fibril formation measured by thioflavin T; P10636; Potency, µM (titrated, usually from 57.4 µM), for inactives: at the top dose activity, negative = inhibition, most hits filed as inhibitors; recombinant tau K18 P301L, heparin-induced fibrillization, ThT fluorescence; hit rate 2.1% among 270,000; also: nearly all actives have a fitted effect of over 55% in size
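Heparin-induced (20 uM) aggregation of recombinant human K18 P301L tau, 15 uM unlabeled with 0.24 uM labeled, pH 7 acetate buffer, 6 hr at 37 C with compound. Fibrils quantified by 30 uM ThT fluorescence after 1 hr ambient incubation.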
Sfp PPTase inh – blocks B. subtilis Sfp PPTase activity. Q9F4F7. hit rate 3.5% among 310,000. Potency, µM, for inactives: largest response in the series, negative = inhibition, actives largely listed as inhibitors. AID 1490. Biochemical Sfp PPTase activity, qHTS;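 also: the enzyme is Sfp with the accession as filed and its product quenches rhodamine fluorescence; 0% = enzyme reaction without inhibitor and -100% = no enzyme wells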
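With Hepes-Na pH 7.6 buffer containing 10 mM MgCl2, Sfp (15 nM) modified BHQ-2-YbbR (12.5 uM) using rhodamine-CoA (5 uM). Two reads 30 minutes apart at 525/598 nm yielded each well's rate.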
Tau FP inhib – blocks human tau fibril formation measured by polarization. hit rate 0.39% among 280,000. Potency, µM (highest dose often 57.7 µM), for the others: top-dose activity, negative = inhibition, actives largely listed as inhibitors. K18 P301L tau heparin fibrillization, Alexa594 FP, 6 h; also: nearly all actives have a fitted effect of over 55% in size
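Human K18 P301L fragment (15 uM unlabeled plus 0.24 uM Alexa 594-labeled) in 100 mM sodium acetate pH 7 with compound, aggregation induced by 20 uM heparin for 6 hr at 37 C. ThT (30 uM) added for 1 hr, then Alexa 594 FP read.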
Tau fluor counter – counter-screen for tau fibril formation inhibitors. AID 1463. tau K18 P301L (four-repeat tau fragment) Alexa594 fluorescence, heparin fibrillization. hit rate 0.93% among 280,000. Potency, µM (top dose mostly 57.7 µM), inactives show top-dose activity change, negative = decrease; also: nearly all actives have a fitted effect of over 55% in size
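Human K18 P301L tau (15 uM unlabeled plus 0.24 uM Alexa 594-labeled, final) in 100 mM sodium acetate pH 7 was mixed with compound and 20 uM heparin and incubated 6 hr at 37 C.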
VDR inh – blocks the human vitamin D receptor | P11473 | VDR-SRC2-3 peptide fluorescence polarization, 2 h | Potency, µM, without a hit: max response, negative = inhibition, actives largely listed as inhibitors | AID 504847 | hit rate 0.93% among 400,000
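Signal is fluorescence polarization, reporting how far test compounds block the interaction of VDR with the SRC2-3 coregulator peptide after a 2 h room-temperature incubation.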
PLK1 PBD inh – inhibitors of human PLK1 polo-box domain binding; P53350; hit rate 2.8% among 360,000; Plk1 PBD binding of FITC phosphopeptide, fluorescence polarization; Potency, µM, without a hit: max response, negative = inhibition, usual class: inhibitors; AID 720504; also: series mostly up to about 57 µM; nearly all actives have a fitted effect of over 65% in size
Target sequence (P53350 whole entry, looked up, the tested form may be a part): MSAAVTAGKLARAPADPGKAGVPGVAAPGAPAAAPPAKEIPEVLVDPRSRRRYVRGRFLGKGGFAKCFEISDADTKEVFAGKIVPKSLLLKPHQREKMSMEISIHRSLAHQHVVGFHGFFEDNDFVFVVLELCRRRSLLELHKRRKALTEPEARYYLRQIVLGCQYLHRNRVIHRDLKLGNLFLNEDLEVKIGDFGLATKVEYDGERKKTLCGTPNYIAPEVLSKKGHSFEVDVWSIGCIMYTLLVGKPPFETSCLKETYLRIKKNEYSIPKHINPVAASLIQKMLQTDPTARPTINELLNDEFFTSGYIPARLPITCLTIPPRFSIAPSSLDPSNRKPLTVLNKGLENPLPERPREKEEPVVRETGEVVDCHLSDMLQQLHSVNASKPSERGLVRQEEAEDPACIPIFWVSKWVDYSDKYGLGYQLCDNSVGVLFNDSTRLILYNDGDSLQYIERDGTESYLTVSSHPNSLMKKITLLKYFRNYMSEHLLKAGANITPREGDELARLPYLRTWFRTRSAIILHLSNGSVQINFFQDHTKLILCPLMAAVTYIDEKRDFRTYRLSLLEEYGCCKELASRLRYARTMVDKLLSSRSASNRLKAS
The depositor's hits bear a star; ? = inconclusive; · = no result shown; [ ] = another dose, or the depositor's remark. Calls follow the shape of the dose curve; as a rule, active = well fitted curve in the direction sought with a large enough effect; inconclusive = small, poorly fitted or top-dose-only effect, or another doubt; inactive = no such curve, though single readings can be large; an effect the other way counts as inactive or inconclusive. Unless noted, % is scaled to controls: 0 for no effect and ±100 for the full control effect; potency is read from the fitted curve at half-maximal effect.

SMILES	Tau ThT inhib	Sfp PPTase inh	Tau FP inhib	Tau fluor counter	VDR inh	PLK1 PBD inh
COc1cc(CNCc2ccccn2)ccc1OCc1c(Cl)cccc1Cl	-11%	40µM*	-3%	-13%	14%	4%
CC(C)OC(=O)/C(=C/c1ccco1)c1ccccc1	-2%	45µM*	-8%	0%	-3%	-4%
O=C(/C=C/c1ccco1)N(Cc1ccccc1)C1CCS(=O)(=O)C1 (stereo not drawn)	?	25µM*	-7%	-8%	-5%	-10%
COc1cccc(N2CC(NC(=O)C3CC3)CC2=O)c1 (stereo not drawn)	-3%	·	2%	4%	8%	·
COc1ccc(C(=O)OCC(=O)NC2CC2)cc1F	·	·	·	·	15%	-18%
CCN(Cc1ccccc1)C(=O)CCS(=O)(=O)c1ccc2c(c1)NC(=O)CO2	·	9%	·	·	-19%	21µM*
Cc1ccc2cc(CN(C(=O)c3ccco3)c3cccc(C)c3C)c(=O)[nH]c2c1	-14%	32µM*	-4%	-6%	?	?
CC[C@@H]1C=C(C(=O)O)[C@H](c2ccc(Cl)c(Cl)c2)N1S(=O)(=O)c1ccc(C)cc1	·	·	·	·	-21%	-20%
COC(=O)C(NC(=O)c1ccccc1)=C(C)C	-7%	17%	2%	4%	-9%	3.4µM*
Cc1ccc(NS(=O)(=O)c2cnc(N)nc2)c(C)c1	1%	·	2%	2%	3%	·
CC1=CC(=O)C=C(C)C1=NOC(=O)c1cccc([N+](=O)[O-])c1	?	-22%	-5%	-15%	3%	9.5µM*
CCOC(=O)c1c(/N=C/N(C)C)sc(/C=N/Nc2ccccc2)c1-c1ccccc1Cl	?	20%	17%	?	-6%	-11%
CC1CCN(S(=O)(=O)c2cn(CC(=O)Nc3ccc(F)c(Cl)c3)c(=O)c3ccccc23)CC1	-7%	·	10µM*	?	-25%	·
O=C(NCc1ccco1)C(c1ccco1)N(Cc1cccs1)C(=O)Cn1nnc2ccccc21 (stereo not drawn)	0%	-21%	-14%	-4%	-12%	-9%
CC1(C)CC(=O)c2cnc(NC(=O)Cc3ccc(Cl)cc3)nc2C1	-7%	6%	0%	-5%	-17%	19µM*
COc1ccc(S(=O)(=O)N(Cc2ccccc2)c2ccccc2C(=O)Nc2ccccc2C(=O)NCc2ccco2)cc1	1%	11%	-9%	-23%	8%	6%
CCCCN(C)CCNC(=O)c1ccc(Cn2c(=O)[nH]c3cc(OC)c(OC)cc3c2=O)cc1	-15%	·	?	-17%	-25%	·
Cc1nc(Cl)c2c(n1)NC1=C(O2)C(=O)CCC1	?	-2%	-8%	-1%	4%	21µM*
CCOCCCNC(=O)c1ccc(CS(=O)(=O)Cc2cccc(C)c2)o1	-9%	6%	-6%	-2%	-14%	1%
CCc1nc2ccc(C(=O)NCCCn3ccnc3)cn2c1N(CC)C(=O)NCCc1ccccc1	·	·	·	·	·	-10%
CCN(CC)C(=O)c1sc(NC(=O)c2ccncc2)c(C(=O)OC)c1C	?	28µM*	-5%	-17%	?	-20%
CC(C)n1nnnc1C1c2ccccc2C(=O)N1Cc1ccccc1 (stereo not drawn)	·	·	·	·	·	-2%
COc1ccc(-c2oc3ccccc3c2C(=O)OCc2ccccc2)cc1	·	4%	·	·	-20%	24µM*
NNc1nc(-c2ccccc2Cl)nc2sc3c(c12)CCCC3	?	50µM*	5%	-23%	8%	-20%
